The full ranking holds about 110,000 compounds; the median of “z-score” is about -0.1, and the highest 2% start at about 2. Only a selection was taken, and the highest values are over-represented in it overall. Activity calls are given as the source filed them.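 Rule for the calls: active = z-score in the third read window above 3 or below -3; inactive = the rest.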
biological target: Metabotropic glutamate receptor 8 (Rattus norvegicus) (UniProt P70579); assay: mGluR8 Gi/Go-coupled signaling modulation – cell-based, rat, thallium flux, HTS, primary screen (AID 488969); conditions: HEK293 rat mGluR8, GIRK (G protein-gated inwardly rectifying potassium channel) thallium flux, FluoZin2; at 10 µM; stronger effect = higher value; submaximal glutamate (EC20) added with thallium
Sequence (P70579 whole entry, looked up): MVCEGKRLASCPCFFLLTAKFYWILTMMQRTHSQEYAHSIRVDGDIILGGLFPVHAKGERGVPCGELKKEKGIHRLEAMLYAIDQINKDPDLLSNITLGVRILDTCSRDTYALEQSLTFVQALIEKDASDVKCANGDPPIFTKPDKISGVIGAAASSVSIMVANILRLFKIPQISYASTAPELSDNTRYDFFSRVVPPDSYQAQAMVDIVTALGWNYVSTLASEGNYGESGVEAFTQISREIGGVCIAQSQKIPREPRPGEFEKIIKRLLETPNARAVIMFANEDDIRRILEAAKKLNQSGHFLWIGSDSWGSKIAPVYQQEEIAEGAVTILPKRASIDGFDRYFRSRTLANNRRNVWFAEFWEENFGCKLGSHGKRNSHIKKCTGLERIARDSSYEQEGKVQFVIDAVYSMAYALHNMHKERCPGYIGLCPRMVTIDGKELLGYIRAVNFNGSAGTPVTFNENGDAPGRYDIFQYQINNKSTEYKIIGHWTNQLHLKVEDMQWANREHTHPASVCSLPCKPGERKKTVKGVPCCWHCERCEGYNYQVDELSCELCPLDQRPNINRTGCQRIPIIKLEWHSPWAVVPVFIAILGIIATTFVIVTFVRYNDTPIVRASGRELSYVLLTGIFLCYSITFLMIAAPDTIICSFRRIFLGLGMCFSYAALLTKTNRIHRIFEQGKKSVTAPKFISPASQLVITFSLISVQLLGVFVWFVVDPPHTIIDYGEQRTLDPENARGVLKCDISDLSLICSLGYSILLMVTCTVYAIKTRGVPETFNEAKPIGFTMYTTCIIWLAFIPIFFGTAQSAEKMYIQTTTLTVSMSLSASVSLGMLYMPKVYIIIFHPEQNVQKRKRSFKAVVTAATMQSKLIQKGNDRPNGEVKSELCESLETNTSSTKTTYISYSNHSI

Q: How did the z-score turn out when CCOc1cc(CNCCSc2nnnn2C)cc(Br)c1OCc1ccc(F)cc1 was run?
A: 0.297

Q: How did the z-score turn out when Cc1cc(C)c2nc(NC(=O)c3cccc(S(=O)(=O)N4CCc5ccccc54)c3)sc2c1 was run?
A: -0.315

Q: Which z-score does the source give for COc1ccc(S(=O)(=O)n2nc(C)cc2C)c(C)c1C here?
A: -0.246

Q: With Cc1ccc(OC(=S)Nc2ccccc2)c(C)c1 as the molecule, how does the z-score read?
A: 3.2 (active)

Q: For Cc1ccsc1C(=O)Nc1nnc(-c2ccco2)o1, which z-score is on record?
A: 0.832

Q: How did the z-score turn out when COc1ccc(/C=C/C(=O)Nc2ccc(N3CCOCC3)cc2)cc1 was run?
A: -0.219

Q: How did the z-score turn out when CCCCc1ccc(NC(=S)Nc2ccc(Nc3ccc(OC)cc3)cc2)cc1 was run?
A: -0.0123

Q: With CC(C)=C1SC(N2CCN(c3cccc(C(F)(F)F)c3)CC2)=NC1=O as the molecule, how does the z-score read?
A: -0.205

Q: CC(C)(C)NC(=O)CSc1nccn1Cc1ccccc1 was tested. Which z-score did it give?
A: 0.488

Q: How did the z-score turn out when Cn1c(Cc2ccccc2)nnc1SCC(=O)NC1CCCCC1 was run?
A: 0.0891

Q: With O=C(CCc1ccc(S(=O)(=O)N2CCOCC2)cc1)NN=C1CCCCCCC1 as the molecule, how does the z-score read?
A: -0.592

Q: How did the z-score turn out when CCc1ccccc1NC(=O)CSc1nc2n[nH]c(C)c2c(=N)n1-c1cccc(OC)c1 was run?
A: 0.747

Q: How did the z-score turn out when S=c1nc[nH]c2c1[nH]c1ccccc12 was run?
A: 0.0879

Q: For CCN1CCN(C(=O)c2ccc3c(=O)n(C4CCCC4)c(=S)[nH]c3c2)CC1, which z-score is on record?
A: 5.09 (active)

Q: For Cc1cc(=O)n(C)c(=O)n1CC(=O)N1CCCCCC1, which z-score is on record?
A: 0.975

Q: For Cc1cc(C(=O)NCc2cc(C)n(C)n2)sc1-c1ccccc1, which z-score is on record?
A: -0.62

Q: How did the z-score turn out when CN(C)S(=O)(=O)N1CCN(C(=O)N2CCCCCC2)CC1 was run?
A: -0.197

Q: For CCOC(=O)CC1=CSC2=NS(=O)(=O)CCN12, which z-score is on record?
A: -0.784

Q: CCOC(=O)c1c(-c2ccccc2)csc1NC(=S)NC was tested. Which z-score did it give?
A: 7.44 (active)

Q: Cc1ccc(NC(=O)C(=O)NNC(=O)c2ccccc2C)cc1Cl was tested. Which z-score did it give?
A: -0.171

Q: Which z-score does the source give for COc1ccc(NCC(=O)Nc2ccccc2C#N)cc1Cl here?
A: -0.204

Q: How did the z-score turn out when CCN1CCN(CCn2c(=S)[nH]c3ccccc3c2=O)CC1 was run?
A: 0.66

Q: For CCOC(=O)N1CCN(c2nnnn2-c2ccccc2)CC1, which z-score is on record?
A: -0.14

Q: CN(C)CCCNC(=O)c1ccc(-c2nc(-c3ccc(Cl)cc3)cs2)cc1 was tested. Which z-score did it give?
A: 3.28 (active)

Q: CCOC(=O)c1c(C)n(C)c2ccc(O)c(CN3CCCCC3)c12 was tested. Which z-score did it give?
A: 0.782

Q: CCN(CC)S(=O)(=O)c1csc(C(=O)OCC(=O)c2ccccc2)c1 was tested. Which z-score did it give?
A: -0.217

Q: O=C(Nc1cc(Cl)cc(Cl)c1)C1CCC(=O)N1Cc1ccccc1Cl (configuration not stated) was tested. Which z-score did it give?
A: -0.359

Q: CN1CCN(Cc2cccc(Oc3ccc(Cl)cc3)c2)CC1 was tested. Which z-score did it give?
A: 4 (active)

Q: Which z-score does the source give for COc1ccc(N2CCN(C(=O)CCCn3c(=S)[nH]c4cc5c(cc4c3=O)OCO5)CC2)cc1 here?
A: -0.487

Q: O=C(Cn1c(=O)oc2ccccc21)NCc1ccco1 was tested. Which z-score did it give?
A: 0.455

Q: Which z-score does the source give for O=C1CCSc2ccc(Cl)cc2N1Cc1ccc(Cl)cc1 here?
A: -0.366

Q: How did the z-score turn out when CCc1ccc(/C=N/NC(=O)C(=O)NCCCN2CCOCC2)cc1 was run?
A: -0.174

Q: Which z-score does the source give for Cc1nc(NCCc2ccccc2F)c(C#N)c(C)c1[N+](=O)[O-] here?
A: 0.24

Q: For CC1=NNC(=O)C1CCC(=O)N/N=C/C(Br)=C/c1ccccc1 (configuration not stated), which z-score is on record?
A: -0.0952

Q: Which z-score does the source give for COc1ccc(CCNC(=O)C2CCCN(Cc3nc(-c4cccc(Cl)c4)oc3C)C2)cc1OC (configuration not stated) here?
A: 1.07

Q: With OC(COCCC12CC3CC(CC(C3)C1)C2)CN1CCCCC1 (configuration not stated) as the molecule, how does the z-score read?
A: -0.152

Q: For COC(=O)C(C)Sc1nnc(-c2ccncc2)o1 (configuration not stated), which z-score is on record?
A: -0.297

Q: Which z-score does the source give for COc1cccc(/C(O)=C2/C(=O)C(=O)N(CCN(C)C)C2c2ccccn2)c1 (configuration not stated) here?
A: -0.249

Q: CC(C)CNC(=S)NC(=O)c1ccc(F)cc1 was tested. Which z-score did it give?
A: 7.84 (active)

Q: How did the z-score turn out when Cc1occc1C(=O)Nc1ccc2ccccc2c1 was run?
A: 2.19

Q: With Cc1ccc(S(=O)(=O)Nc2nc3ccccc3s2)cc1 as the molecule, how does the z-score read?
A: -0.644

Q: Cc1ccc(-c2nnc(CSc3nnc(C)s3)o2)cc1 was tested. Which z-score did it give?
A: 0.552

Q: Which z-score does the source give for CN1CCN(c2ncnc3c2cnn3-c2ccc(Cl)cc2)CC1 here?
A: 0.276

Q: Cc1cccc(NC(=S)NCCN2CCOCC2)c1C was tested. Which z-score did it give?
A: -0.235

Q: For Cc1cccc(C(=O)NC(=S)N2CCN(C(=S)NC(=O)c3cccc(C)c3)CC2)c1, which z-score is on record?
A: 0.153

Q: With C=CCOc1cccc(C2/C(=C(/O)c3ccc(C)cc3)C(=O)C(=O)N2CCN2CCOCC2)c1 (configuration not stated) as the molecule, how does the z-score read?
A: 3.31 (active)

Q: How did the z-score turn out when COCCCNCCCCOc1cccc(Br)c1 was run?
A: 0.266

Q: CCOc1ccc(C(CC(=O)O)NC(=O)c2sc3ccccc3c2Cl)cc1 (configuration not stated) was tested. Which z-score did it give?
A: -0.958

Q: With CCC(=C(c1ccc(OC)cc1)c1ccc(OC)cc1)c1cn(CC(O)CN2CCN(C)CC2)c2ccccc12 (configuration not stated) as the molecule, how does the z-score read?
A: 2.63

Q: How did the z-score turn out when CC1CCc2c(sc(NC(=O)C(=O)NCc3ccco3)c2C#N)C1 (configuration not stated) was run?
A: 11.4 (active)

Q: c1ccc(-n2ncc3c(N4CCCCC4)ncnc32)cc1 was tested. Which z-score did it give?
A: -0.259

Q: How did the z-score turn out when O=C(OCC#CCSc1nnc(-c2ccccc2)o1)c1cccs1 was run?
A: -0.745

Q: How did the z-score turn out when CNC(=S)N/N=C(\C)c1ccc(N2CCOCC2)cc1 was run?
A: 0.456

Q: How did the z-score turn out when C=CCC(NCc1ccccc1)c1ccco1 (configuration not stated) was run?
A: 2.42

Q: Which z-score does the source give for N/C(COc1cccc(C(F)(F)F)c1)=N\NC(=O)c1cccnc1Oc1ccccc1 here?
A: -0.285

Q: With C/C(=N\NC(=S)Nc1cccc(C)c1)c1ccccc1 as the molecule, how does the z-score read?
A: 5.36 (active)

Q: Which z-score does the source give for C=CCn1c(=NC(=O)c2ccco2)sc2cc(C(=O)OC)ccc21 here?
A: 0.103

Q: Cc1ccc(CNc2oc(-c3ccco3)nc2C#N)cc1 was tested. Which z-score did it give?
A: -0.32

Q: For CC(=O)Nc1ccc(Oc2cnccn2)cc1, which z-score is on record?
A: -0.0949

Q: For N#Cc1c2n(c(=S)n(-c3ccccn3)c1=O)CCCCC2, which z-score is on record?
A: -0.927

Q: How did the z-score turn out when CC(C)n1c(=S)[nH]c2ccccc2c1=O was run?
A: 9.16 (active)

Q: How did the z-score turn out when Cc1ccc(OC(=S)Nc2ccc(O)cc2)cc1 was run?
A: 0.0849

Q: How did the z-score turn out when CCOC(=O)c1c(NC2=NS(=O)(=O)c3ccccc32)sc2c1CCC(C)C2 (configuration not stated) was run?
A: 0.00913

Q: For Fc1ccc(NC(=S)Nc2cccc(Cl)c2)cc1, which z-score is on record?
A: 1.26

Q: O=C(O)C1C2C=CC(O2)C1C(=O)Nc1ccc(S(=O)(=O)N2CCc3ccccc32)cc1 (configuration not stated) was tested. Which z-score did it give?
A: -0.0204

Q: Cc1c2ccccc2nc2c(F)c(NCCO)c(F)c(F)c12 was tested. Which z-score did it give?
A: -0.746

Q: For S=C(Nc1ccc(Cl)cc1)c1sc(N2CCCCC2)nc1N1CCOCC1, which z-score is on record?
A: -0.435
